This is one part of a sample in which hits are shown more often than they occur.
KDM5B inhibitor: KDM5B demethylase inhibition | Q9UGL1 | KDM5B demethylase, FDH-coupled NADH fluorescence (FDH is formaldehyde dehydrogenase) | 220,000 tested, 2.6% active | Potency, µM (series often up to 57.7 µM), most hits filed as inhibitors; active means well fitted inhibition curve with a large enough effect; further: nearly all actives have a fitted effect of over 70% in size
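Here, H3K4me3 peptide (12.5 µM in substrate mix) is demethylated by KDM5BΔAP, 200 nM final, after 10 min compound exposure. Formaldehyde product is coupled through FDH (0.25 U/mL in mix) to NADH fluorescence; 30-min ΔRFU feeds dose-response curves.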
Numbers stand for hits.

What do the screens show for `O=C(c1cc(-c2ccc(Cl)cc2)on1)N1CCCC1`?
KDM5B inhibitor: inactive

Results for O=[S+]1([O-])NC2(CCN(Cc3ccc(Cl)s3)CC2)COc2ccccc21 ?
KDM5B inhibitor: 71µM

What do the screens show for `Cc1cccc(NC(=O)N2CCC(C(=O)c3ccc(F)cc3)CC2)c1`?
KDM5B inhibitor: inactive

Results for Cc1ccc(-c2c(NC(=O)CN3CCC(C(N)=O)CC3)oc3ccc(Cl)cc3c2=O)cc1 ?
KDM5B inhibitor: inactive

How did CCOc1cccc(CN2C[C@@H]3C(=O)N(CCCN4CCCC4=O)C(=O)[C@@H]3C2)c1 do in these assays?
KDM5B inhibitor: inactive

Results for COc1cc(C2CC(=O)N3CN(c4cccc(Cl)c4)CSC3=C2C#N)ccc1O (configuration not stated) ?
KDM5B inhibitor: inactive

Results for COCCOCC(=O)N1CC(Oc2ccccc2-c2nc(C3CC3)no2)C1 ?
KDM5B inhibitor: inactive

Results for COC(=O)C1CCCN1S(=O)(=O)c1ccc(F)cc1Cl (configuration not stated) ?
KDM5B inhibitor: inactive

Results for COc1ccc(C(=O)NC2CCN(c3cc(C(F)(F)F)ncn3)CC2)cc1 ?
KDM5B inhibitor: inactive

How did CCCc1cc(C(=O)NC(C)c2ccccn2)sc1C (configuration not stated) do in these assays?
KDM5B inhibitor: inactive

Results for COc1ccc(-c2nc(C3CC(=O)N(c4ccc(C)cc4)C3)no2)cc1 (configuration not stated) ?
KDM5B inhibitor: inactive

How did O=C1COc2ccc(Oc3ccccc3)nc2CN1Cc1ccccc1 do in these assays?
KDM5B inhibitor: inactive

Results for Cc1ccc(C(=O)N2C(C(=O)NCc3ccccc3)COC23CCN(C(=O)C2CC2)CC3)cc1 (configuration not stated) ?
KDM5B inhibitor: inactive

Results for CCN1CCN(C(=O)c2ccc3nccn3c2)CC1 ?
KDM5B inhibitor: inactive

Results for Cc1cccc(C)c1-c1cc(C(=O)N2CCOCC2)c2cnn(C)c2n1 ?
KDM5B inhibitor: inactive

What do the screens show for `CC1(C)CN(C(=O)c2cccc(-c3ncc[nH]3)c2)CC1(C)O` (configuration not stated)?
KDM5B inhibitor: inactive

What do the screens show for `O=C(NCc1nnc2cc(-c3nc(C4CC4)no3)ccn12)c1ccncc1`?
KDM5B inhibitor: 28.2µM

Results for O=C(Nc1cccc(C(F)(F)F)c1)C1=CCN(Cc2ccccc2F)CC1 ?
KDM5B inhibitor: inactive

What do the screens show for `O=C(c1cc(-c2ccccc2Cl)nc2ccccc12)N1CCOCC1`?
KDM5B inhibitor: inactive

Results for COc1cc(C(=O)Nc2ccc3oc(=O)ccc3c2)ccc1C ?
KDM5B inhibitor: inactive

Results for Cc1cc(Cl)ccc1-c1ccccc1CN ?
KDM5B inhibitor: inactive

Results for OCCOc1ccc(CNCc2ccco2)cc1 ?
KDM5B inhibitor: inactive

How did COc1cccc(-c2cc3c(=O)n(CCNC(=O)c4ccc(F)cc4)ccn3n2)c1 do in these assays?
KDM5B inhibitor: 28.2µM

Results for CN1C(=O)CC[C@]2(C(=O)NCc3ccc(Cl)cc3)CCCC[C@@H]12 ?
KDM5B inhibitor: inactive

Results for Cc1ccc(NC(=O)c2cc3n(n2)CC(c2ccc(Cl)cc2)OC3)cc1F (configuration not stated) ?
KDM5B inhibitor: 28µM

Results for CCOc1ccc(CNC(=O)C2CCN(c3nc4ccccc4o3)CC2)cc1 ?
KDM5B inhibitor: inactive

How did CCn1cc(C(=O)N2CCC(C3CCN(C(=O)NC)CC3)C2)cn1 (configuration not stated) do in these assays?
KDM5B inhibitor: inactive

Results for CC(C)c1noc(-c2cccn3c(CNC(=O)C(C)c4ccccc4)nnc23)n1 (configuration not stated) ?
KDM5B inhibitor: 14µM

What do the screens show for `Cc1ccc(NC(=O)c2nc3ccccc3nc2N2CCCC2)cc1`?
KDM5B inhibitor: inactive

What do the screens show for `CCn1c(=O)c2ccnn2c2ccc(C(=O)O)cc21`?
KDM5B inhibitor: 22µM

What do the screens show for `CCCNC(=O)NCC1c2cc(OC)c(OC)cc2CCN1C(=O)NC(C)C` (configuration not stated)?
KDM5B inhibitor: 22µM

Results for CCc1ccccc1NC(=O)c1cc2c(s1)CN(C(C)C)C2 ?
KDM5B inhibitor: 7.1µM

What do the screens show for `CC(C)CCNC(=O)CCc1nnc(-c2ccc(OC(C)C)cc2)[nH]c1=O`?
KDM5B inhibitor: inactive

Results for Cc1cc(C(=O)NC2CCNCC2)c2c(C3CCNC3)noc2n1 (configuration not stated) ?
KDM5B inhibitor: inactive

Results for CC1=C(c2ccc(C)c(C)c2)S(=O)(=O)N(Cc2ccc(C(=O)NCCC(C)C)cc2)C1=O ?
KDM5B inhibitor: inactive

Results for CCc1cccc2c(C(=O)CSc3nc4ccccc4o3)c[nH]c12 ?
KDM5B inhibitor: inactive

Results for CCOc1cc(/C=C(/C#N)C(=O)OCCOC)cc(Cl)c1OC ?
KDM5B inhibitor: inactive

Results for CCc1noc(-c2cn(C3CCN(C(=O)COc4ccccc4)CC3)nn2)n1 ?
KDM5B inhibitor: inactive

How did O=C(O)C1Oc2ccccc2O1 do in these assays?
KDM5B inhibitor: inactive

Results for COc1ccc(NC(=O)C(=O)c2c(C)n(C)c3ccccc23)cc1 ?
KDM5B inhibitor: inactive

How did CCNC(=O)C1CCCN(Cc2ccc(C(F)(F)F)cc2)C1 (configuration not stated) do in these assays?
KDM5B inhibitor: inactive

How did CC1=C[C@@H](CNS(C)(=O)=O)[C@H](C(C)C)C[C@H]1Cc1nc2ccccc2n1C do in these assays?
KDM5B inhibitor: inactive

Results for Cc1noc(C)c1-c1cc2c(cc(-c3ccccc3)n2C)c(Nc2ccncn2)n1 ?
KDM5B inhibitor: 35.5µM

Results for COc1ccc(C(=O)N/C(=C\c2cc3ccc(OC)cc3nc2Cl)C(=O)N(C)C)cc1 ?
KDM5B inhibitor: inactive

How did COc1cccc(-c2cc3c(=O)n(CCNC(=O)Cc4ccccc4C)ccn3n2)c1 do in these assays?
KDM5B inhibitor: inactive

Results for CC(NC(=O)c1cccc2c1CCN2C(=O)Nc1ccc(F)cc1)c1ccccn1 (configuration not stated) ?
KDM5B inhibitor: inactive

Results for CC(=O)Nc1ccccc1NC(=O)CN1CCCC(C(N)=O)C1 (configuration not stated) ?
KDM5B inhibitor: inactive

Results for COc1ccc(-c2ccc3ncc(Nc4cccnc4OC)n3n2)cc1OC ?
KDM5B inhibitor: 22µM

Results for COC(=O)CNC(=O)c1nc(-c2cccc(C(F)(F)F)c2)c2ccccn12 ?
KDM5B inhibitor: 14.1µM

How did COc1ncccc1CN1CCC2(CC1)OC(=O)N(Cc1ccc(O)cc1)C2(C)c1ccccc1 (configuration not stated) do in these assays?
KDM5B inhibitor: inactive

What do the screens show for `Cc1cccc(NC(=O)Cn2c(N(C)Cc3ccccc3)nc(C)cc2=O)c1`?
KDM5B inhibitor: inactive

What do the screens show for `O=C(c1cc(-c2ccc(F)cc2)n[nH]1)N1CCN(c2ncccn2)CC1`?
KDM5B inhibitor: inactive

What do the screens show for `CC(C)(C)OC(=O)N1CC(NCc2cc(F)cc(F)c2)C1`?
KDM5B inhibitor: inactive
